Test results from PubChem BioAssay (Tox21).
Inconclusive results are not listed. Calls of active or inactive are those of the source. Unless noted, calls come from the whole dose curve; as a rule, active = well fitted curve in the direction sought with a large enough effect in the repeat runs; inconclusive = weak or mixed curves; inactive = no such curve, though single readings can be large; an effect the other way counts as inactive or inconclusive.

Legend:
[1] = qHTS assay to identify small molecule antagonists of the TGF-beta/Smad signaling pathway - cell viability counter screen (AID 1346824); note: nearly all actives have a fitted effect of over 50% in size
Procedure, shortened: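 SBE-bla HEK 293T cells, incubated overnight, then compound plus 0.25 ng/mL TGF-beta1 (stock added) for 5 hr at 37 C. Viability was read in the same wells by CellTiter-Glo luminescence after 30 min at room temperature.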

[2] = qHTS assay to identify small molecule agonists of the TGF-beta/Smad signaling pathway (AID 1346859; active = well fitted activation curve with a large enough effect in the signal ratio in the repeat runs, not every such curve was filed as active; the % refers to the signal ratio; note: series mostly up to about 77 µM)
Procedure, shortened: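 Dual-wavelength fluorescence (460/530 nm emission) quantified beta-lactamase expression under the Smad binding element in HEK 293T cells following 5 hr compound treatment at 37 C.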

[3] = biological target: Thyrotropin-releasing hormone receptor (Homo sapiens) (UniProt P34981); assay: qHTS assay to identify small molecule antagonists of the thyrotropin-releasing hormone receptor (TRHR) signaling pathway (AID 1346877; active = well fitted inhibition curve with a large enough effect in the repeat runs, not every such curve was filed as active; note: potency is the fitted concentration of half-maximal effect)
Procedure, shortened: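 In this cell-based calcium flux format, HEK293 cells expressing TRHR received test compound for 5 min before the agonist TRH (1 nM final). Dye loading lasted 2 h at 37 °C.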

[4] = biological target: Thyrotropin-releasing hormone receptor (Homo sapiens) (UniProt P34981); assay: qHTS assay to identify small molecule agonists of the thyrotropin-releasing hormone receptor (TRHR) signaling pathway (AID 1346891; calls by dose curve; note: potency is the fitted concentration of half-maximal effect; for activation: series mostly up to about 58 µM)
Procedure, shortened: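 Kinetic fluorescence (3 min, 1 s intervals) reported intracellular calcium after compound transfer onto TRHR-Hek293 cells pre-loaded with dye for 2 h at 37 °C.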

[5] = Human pregnane X receptor (PXR) small molecule agonists, qHTS cell viability counter screen (AID 1346977); note: nearly all actives have a fitted effect of over 50% in size; note: potency is the fitted concentration of half-maximal effect
Procedure, shortened: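 HepG2 cells stably carrying the PXR-Luc reporter are cultured with 5% charcoal-stripped FBS and treated with compounds for 24hr. CellTiter-Fluor is added at 23hr and fluorescence is read after 1hr.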

[6] = Caspase-3/7 induction in HepG2 cells by small molecules, qHTS assay (AID 1346978); note: nearly all actives have a fitted effect of over 15% in size; note: potency is the fitted concentration of half-maximal effect
Procedure, shortened: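 Wild-type HepG2 cells, 2,000/well, settled 5 hr at 37 C and 5% CO2, then compound-treated for 17 hr; caspase-3/7 activity read by luminescent Caspase-Glo 3/7 after 30 min at room temperature.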

[7] = Caspase-3/7 induction in CHO-K1 cells by small molecules, qHTS cell viability counter screen (AID 1346979); note: nearly all actives have a fitted effect of over 35% in size; note: potency is the fitted concentration of half-maximal effect
Procedure, shortened: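 Seeding: 1,500 CHO-K1 cells/well. Rest: 5hr, 37C. Treatment: compounds in DMSO, 16hr. Read: CellTiter-Fluor, 1hr, fluorescence.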

[8] = Caspase-3/7 induction in CHO-K1 cells by small molecules, qHTS assay (AID 1346980); note: nearly all actives have a fitted effect of over 15% in size; note: potency is the fitted concentration of half-maximal effect
Procedure, shortened: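 Wild-type CHO-K1 cells exposed to compounds for 17hr at 37 C, 5% CO2. Caspase-3/7 activity then measured by Caspase-Glo 3/7 luminescence after 30min at room temperature.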

[9] = Caspase-3/7 induction in HepG2 cells by small molecules, qHTS cell viability counter screen (AID 1346981); note: nearly all actives have a fitted effect of over 30% in size; note: potency is the fitted concentration of half-maximal effect
Procedure, shortened: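 Counter screen for cytotoxicity: HepG2 exposed 16 hr to compounds, then CellTiter-Fluor viability signal (fluorescence, 1 hr reagent incubation).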

[10] = biological target: Nuclear receptor subfamily 1 group I member 2 (Homo sapiens) (UniProt O75469); assay: Human pregnane X receptor (PXR) small molecule agonists, qHTS assay (AID 1346982); note: nearly all actives have a fitted effect of over 35% in size; note: potency is the fitted concentration of half-maximal effect
Procedure, shortened: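 Luminescence (ONE-Glo, 30 min RT) after 24 hr compound exposure of PXR-Luc HepG2 cells; cells rested 5 hr post-plating in 5% charcoal-stripped FBS medium.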

[11] = biological target: Cytochrome P450 2D6 (Homo sapiens) (UniProt P10635); assay: Cytochrome P450 Family 2 Subfamily D Member 6 (CYP2D6) small molecule antagonists: luciferase reporter qHTS assay (AID 1671196); note: nearly all actives have a fitted effect of over 50% in size; note: potency is the fitted concentration of half-maximal effect
Procedure, shortened: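 Inhibition of CYP2D6 was gauged by loss of luminescence, since light produced tracks the luciferin generated from a proluciferin substrate. A 10 min room-temperature preincubation preceded 1 h NADPH-supported turnover.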

[12] = biological target: Cytochrome P450 1A2 (Homo sapiens) (UniProt P05177); assay: Cytochrome P450 Family 1 Subfamily A Member 2 (CYP1A2) small molecule antagonists: luciferase reporter qHTS assay (AID 1671199); note: nearly all actives have a fitted effect of over 50% in size; note: potency is the fitted concentration of half-maximal effect
Procedure, shortened: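 Signal from luciferin formed by CYP1A2 from a proluciferin substrate is read as luminescence, expressed in relative luminescence units. Compounds sit with enzyme 10 min, NADPH-driven reaction runs 1 h, all at room temperature.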

[13] = biological target: Nuclear receptor subfamily 1 group I member 2 (Rattus norvegicus) (UniProt Q9R1A7); assay: Rat pregnane X receptor (rPXR) activation by small molecules, qHTS assay (AID 1346983); conditions: rPXR luciferase reporter cells, One-Glo luminescence, 24 h; max activation: hits give high values; note: nearly all actives have a fitted effect of over 20% in size
Procedure, shortened: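 Cell-based rPXR activation assay: rPXR cells, 2,000 per well, rested 5hr at 37 C, then exposed to compounds in DMSO for 24 hr at 37 C. Luciferase activity read by One-Glo luminescence after 30 min at room temperature.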

[14] = biological target: Cytochrome P450 2C19 (Homo sapiens) (UniProt P33261); assay: Cytochrome P450 Family 2 Subfamily C Member 19 (CYP2C19) small molecule antagonists: luciferase reporter qHTS assay (AID 1671197); note: nearly all actives have a fitted effect of over 65% in size; note: potency is the fitted concentration of half-maximal effect
Procedure, shortened: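 P450-Glo CYP2C19 system: enzyme-substrate mix with compound 10 min at room temperature, then NADPH regeneration solution, 1 h at 37C. Proluciferin-to-luciferin conversion detected by luminescence after 20 min with detection reagent; ketoconazole as positive control.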

[15] = biological target: Cytochrome P450 2C9 (Homo sapiens) (UniProt P11712); assay: Cytochrome P450 Family 2 Subfamily C Member 9 (CYP2C9) small molecule antagonists: luciferase reporter qHTS assay (AID 1671198); note: nearly all actives have a fitted effect of over 50% in size; note: potency is the fitted concentration of half-maximal effect
Procedure, shortened: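 P450-Glo proluciferin substrate with CYP2C9 enzyme; 10 min RT preincubation, then NADPH regeneration 1 h at 37C; luciferin detection reagent 20 min RT, luminescence in relative luminescence units.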

[16] = biological target: Voltage-gated inwardly rectifying potassium channel KCNH2 (Homo sapiens) (UniProt Q12809); assay: Human Ether-a-go-go-Related Gene (hERG) channel small molecule antagonists: fluorescence cell-based qHTS assay (AID 1671200)
Procedure, shortened: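 First, 1000 cells per well are seeded and cultured overnight at 37 C. Next, FluxOR II dye is loaded for 1 h at room temperature, protected from light. After 10 more minutes, stimulus is added and fluorescence is read.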

[17] = biological target: Nuclear receptor subfamily 1 group I member 2 (Homo sapiens) (UniProt O75469); assay: CYP3A4 induction through human pregnane X receptor (PXR) by small molecules, qHTS assay (AID 1346984); note: nearly all actives have a fitted effect of over 40% in size
Procedure, shortened: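 DPX-2 reporter cells; 24h cpd, 37C; Luciferin-IPA 3uM final x3h; One-Glo 30 min RT; lumi read.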

[18] = qHTS assay to identify small molecule agonists of the TGF-beta/Smad signaling pathway - cell viability counter screen (AID 1346829); note: top concentration of the series differs between compounds; nearly all actives have a fitted effect of over 45% in size
Procedure, shortened: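 SBE-bla HEK 293T cells plated overnight, compound exposure 5 hr at 37 C. Viability read in the same wells by CellTiter-Glo luminescence after 30 min at room temperature, following the beta-lactamase read.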
% is set by controls: 0 for no effect and ±100 for the full control effect.

Nuclear receptor subfamily 1 group I member 2 (Rattus norvegicus), sequence (Q9R1A7 whole entry, looked up): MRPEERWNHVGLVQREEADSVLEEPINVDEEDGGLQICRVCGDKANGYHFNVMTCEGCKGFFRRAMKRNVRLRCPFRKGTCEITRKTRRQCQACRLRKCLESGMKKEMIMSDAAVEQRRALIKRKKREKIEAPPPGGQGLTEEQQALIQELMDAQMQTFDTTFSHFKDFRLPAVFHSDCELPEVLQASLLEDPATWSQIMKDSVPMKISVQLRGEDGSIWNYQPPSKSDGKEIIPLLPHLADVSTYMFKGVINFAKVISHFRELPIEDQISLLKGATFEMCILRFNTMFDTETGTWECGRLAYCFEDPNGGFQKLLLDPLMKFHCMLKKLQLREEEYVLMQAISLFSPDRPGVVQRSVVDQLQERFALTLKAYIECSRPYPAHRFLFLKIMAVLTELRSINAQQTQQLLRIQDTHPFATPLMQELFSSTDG
Thyrotropin-releasing hormone receptor (Homo sapiens), sequence (P34981 whole entry, looked up): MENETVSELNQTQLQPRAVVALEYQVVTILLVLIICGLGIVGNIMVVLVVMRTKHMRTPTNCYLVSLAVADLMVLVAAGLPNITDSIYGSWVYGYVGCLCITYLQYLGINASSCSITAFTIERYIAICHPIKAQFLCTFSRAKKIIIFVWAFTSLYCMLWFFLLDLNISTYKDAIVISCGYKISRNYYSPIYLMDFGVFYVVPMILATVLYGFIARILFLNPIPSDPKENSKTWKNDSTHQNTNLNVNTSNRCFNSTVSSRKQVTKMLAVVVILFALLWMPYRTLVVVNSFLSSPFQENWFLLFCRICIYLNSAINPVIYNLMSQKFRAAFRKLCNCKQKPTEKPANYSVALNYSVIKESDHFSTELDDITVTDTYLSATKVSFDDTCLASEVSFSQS
Cytochrome P450 2D6 (Homo sapiens), sequence (P10635 whole entry, looked up): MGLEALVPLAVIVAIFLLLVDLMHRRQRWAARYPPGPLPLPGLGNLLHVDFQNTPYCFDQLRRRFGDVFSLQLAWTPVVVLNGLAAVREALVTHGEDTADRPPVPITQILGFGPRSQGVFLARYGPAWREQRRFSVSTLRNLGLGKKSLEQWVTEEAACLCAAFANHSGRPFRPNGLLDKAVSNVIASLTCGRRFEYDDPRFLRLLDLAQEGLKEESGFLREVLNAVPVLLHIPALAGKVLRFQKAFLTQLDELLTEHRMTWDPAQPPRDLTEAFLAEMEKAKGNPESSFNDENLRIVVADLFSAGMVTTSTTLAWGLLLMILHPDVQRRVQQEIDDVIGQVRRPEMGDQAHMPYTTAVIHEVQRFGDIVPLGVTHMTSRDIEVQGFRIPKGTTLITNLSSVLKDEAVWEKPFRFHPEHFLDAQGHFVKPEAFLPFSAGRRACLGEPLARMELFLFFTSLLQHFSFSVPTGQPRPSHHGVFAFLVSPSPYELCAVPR
Nuclear receptor subfamily 1 group I member 2 (Homo sapiens), sequence (O75469 whole entry, looked up): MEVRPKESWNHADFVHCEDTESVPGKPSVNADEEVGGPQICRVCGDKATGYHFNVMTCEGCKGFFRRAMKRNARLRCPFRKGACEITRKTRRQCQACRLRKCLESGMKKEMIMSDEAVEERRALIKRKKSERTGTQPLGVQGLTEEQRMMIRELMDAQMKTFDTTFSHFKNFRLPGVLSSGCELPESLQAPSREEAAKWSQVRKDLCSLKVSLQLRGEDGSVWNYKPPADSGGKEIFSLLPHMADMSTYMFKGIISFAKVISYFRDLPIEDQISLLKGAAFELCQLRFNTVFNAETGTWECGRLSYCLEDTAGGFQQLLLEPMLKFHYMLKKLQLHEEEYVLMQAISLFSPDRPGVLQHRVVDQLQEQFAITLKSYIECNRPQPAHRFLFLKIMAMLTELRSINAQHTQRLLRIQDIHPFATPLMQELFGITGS
Cytochrome P450 2C19 (Homo sapiens), sequence (P33261 whole entry, looked up): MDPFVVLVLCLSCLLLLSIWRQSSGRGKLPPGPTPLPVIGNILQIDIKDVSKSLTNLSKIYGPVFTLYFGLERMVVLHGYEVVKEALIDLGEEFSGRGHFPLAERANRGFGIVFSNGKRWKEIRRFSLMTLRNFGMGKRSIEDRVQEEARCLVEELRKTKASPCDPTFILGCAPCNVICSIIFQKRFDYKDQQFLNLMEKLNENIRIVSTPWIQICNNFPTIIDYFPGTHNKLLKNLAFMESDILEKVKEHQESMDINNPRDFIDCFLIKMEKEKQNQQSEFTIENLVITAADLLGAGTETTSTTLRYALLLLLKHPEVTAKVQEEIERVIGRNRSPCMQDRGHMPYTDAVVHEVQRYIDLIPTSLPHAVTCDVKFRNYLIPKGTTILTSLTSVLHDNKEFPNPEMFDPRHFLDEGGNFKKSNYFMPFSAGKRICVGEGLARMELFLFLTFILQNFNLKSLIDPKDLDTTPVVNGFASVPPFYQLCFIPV
Cytochrome P450 1A2 (Homo sapiens), sequence (P05177 whole entry, looked up): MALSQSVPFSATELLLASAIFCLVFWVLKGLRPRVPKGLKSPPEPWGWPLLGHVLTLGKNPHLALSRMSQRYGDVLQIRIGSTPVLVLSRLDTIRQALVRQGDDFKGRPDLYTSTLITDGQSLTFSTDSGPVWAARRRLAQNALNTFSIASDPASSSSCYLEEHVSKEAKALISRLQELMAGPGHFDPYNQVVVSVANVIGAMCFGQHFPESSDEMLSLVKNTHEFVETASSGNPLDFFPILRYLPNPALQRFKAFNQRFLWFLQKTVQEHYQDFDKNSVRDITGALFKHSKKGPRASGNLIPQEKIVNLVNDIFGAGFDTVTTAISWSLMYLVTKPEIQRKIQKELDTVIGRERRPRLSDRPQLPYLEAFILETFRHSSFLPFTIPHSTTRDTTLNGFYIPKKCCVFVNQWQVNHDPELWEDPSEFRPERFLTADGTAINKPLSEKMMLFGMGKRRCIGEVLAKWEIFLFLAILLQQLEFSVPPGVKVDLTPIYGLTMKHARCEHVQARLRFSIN
Cytochrome P450 2C9 (Homo sapiens), sequence (P11712 whole entry, looked up): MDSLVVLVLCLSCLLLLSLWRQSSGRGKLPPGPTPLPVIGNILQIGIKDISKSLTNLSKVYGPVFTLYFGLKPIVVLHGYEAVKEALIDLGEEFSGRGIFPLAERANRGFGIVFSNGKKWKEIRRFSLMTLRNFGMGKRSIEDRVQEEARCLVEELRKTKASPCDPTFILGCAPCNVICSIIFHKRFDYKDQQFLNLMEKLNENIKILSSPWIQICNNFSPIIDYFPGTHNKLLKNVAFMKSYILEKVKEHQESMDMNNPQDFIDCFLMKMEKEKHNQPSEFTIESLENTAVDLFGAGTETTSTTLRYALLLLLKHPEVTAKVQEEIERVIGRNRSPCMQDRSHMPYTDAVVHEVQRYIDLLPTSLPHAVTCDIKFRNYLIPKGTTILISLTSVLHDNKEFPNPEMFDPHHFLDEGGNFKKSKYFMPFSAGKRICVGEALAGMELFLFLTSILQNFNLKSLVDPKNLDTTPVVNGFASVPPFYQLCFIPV
Voltage-gated inwardly rectifying potassium channel KCNH2 (Homo sapiens), sequence (Q12809 whole entry, looked up): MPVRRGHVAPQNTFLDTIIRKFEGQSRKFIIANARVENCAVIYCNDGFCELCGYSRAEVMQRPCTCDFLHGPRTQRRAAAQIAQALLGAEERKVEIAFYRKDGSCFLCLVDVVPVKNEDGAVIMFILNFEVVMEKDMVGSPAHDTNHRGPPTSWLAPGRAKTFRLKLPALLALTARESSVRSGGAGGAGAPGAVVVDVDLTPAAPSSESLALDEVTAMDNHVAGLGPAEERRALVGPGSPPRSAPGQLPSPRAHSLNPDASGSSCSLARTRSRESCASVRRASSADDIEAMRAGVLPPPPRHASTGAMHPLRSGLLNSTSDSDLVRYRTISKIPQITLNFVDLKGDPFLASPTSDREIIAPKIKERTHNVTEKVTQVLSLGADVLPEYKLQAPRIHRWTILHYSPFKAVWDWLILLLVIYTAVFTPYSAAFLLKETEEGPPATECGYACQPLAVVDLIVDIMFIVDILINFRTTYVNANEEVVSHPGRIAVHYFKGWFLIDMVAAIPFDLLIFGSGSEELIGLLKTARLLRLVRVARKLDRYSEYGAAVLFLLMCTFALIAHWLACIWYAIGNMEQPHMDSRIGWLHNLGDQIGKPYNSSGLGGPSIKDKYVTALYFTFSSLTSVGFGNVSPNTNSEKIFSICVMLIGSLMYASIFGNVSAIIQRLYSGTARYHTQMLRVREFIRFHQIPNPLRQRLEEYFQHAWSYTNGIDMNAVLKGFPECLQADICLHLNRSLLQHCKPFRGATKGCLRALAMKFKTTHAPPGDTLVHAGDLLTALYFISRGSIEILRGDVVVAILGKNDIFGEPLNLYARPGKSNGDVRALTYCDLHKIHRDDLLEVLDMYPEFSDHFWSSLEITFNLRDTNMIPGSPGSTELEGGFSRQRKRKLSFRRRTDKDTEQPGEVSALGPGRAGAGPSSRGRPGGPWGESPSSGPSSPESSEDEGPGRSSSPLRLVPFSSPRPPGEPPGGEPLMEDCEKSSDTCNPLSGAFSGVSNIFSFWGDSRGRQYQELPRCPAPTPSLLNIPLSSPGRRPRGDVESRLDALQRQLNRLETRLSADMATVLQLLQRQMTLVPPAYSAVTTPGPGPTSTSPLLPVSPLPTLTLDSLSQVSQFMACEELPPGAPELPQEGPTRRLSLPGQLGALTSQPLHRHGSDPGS

c1ccc2occc2c1
inactive: Potency [1] | outcome [2] | Potency [3] | Potency [4] | Potency [5] | Potency [6] | Potency [7] | Potency [8] | Potency [9] | Potency [10]
active: Potency [11] 31.7 µM | Potency [12] 28.3 µM

Cc1ncc(C[n+]2csc(CCO)c2C)c(N)n1
inactive: max activation [13] -0.76%

CC(=O)CC(N)=O
inactive: Potency [1] | outcome [2] | Potency [3] | Potency [4] | Potency [5] | Potency [6] | Potency [7] | Potency [8] | Potency [9] | Potency [10] | Potency [11] | Potency [14] | Potency [15] | Potency [12] | Potency [16]

COc1cc(NS(C)(=O)=O)ccc1Nc1c2ccccc2nc2ccccc12
inactive: max activation [13] -19% | Potency [17]

CCN1\C(=C/C=C/C=C/c2sc3ccccc3[n+]2CC)Sc2ccccc21
inactive: max activation [13] -28.2% | Potency [17]

CN1CCN(CCCN2c3ccccc3Sc3ccc(C(F)(F)F)cc32)CC1
inactive: Potency [1] | outcome [2] | Potency [6] | max activation [13] -11.2%
active: Potency [5] 23.7 µM | Potency [7] 33.5 µM

Nc1ccc(N)c([N+](=O)[O-])c1
active: Potency [7] 40.9 µM | Potency [9] 54.5 µM
inactive: Potency [6] | Potency [8]

CN1CC[C@H](c2c(O)cc(O)c3c(=O)cc(-c4ccccc4Cl)oc23)[C@H](O)C1
active: Potency [5] 0.0944 µM | Potency [6] 0.237 µM | Potency [7] 0.0944 µM | Potency [8] 0.266 µM | Potency [9] 0.335 µM | Potency [10] 0.106 µM
inactive: Potency [1] | Potency [18] | Potency [14] | Potency [12]

CCCCCCCCOC(=O)c1cc(O)c(O)c(O)c1
inactive: Potency [1] | Potency [18]
active: Potency [8] 1.54 µM | Potency [11] 11.2 µM | Potency [14] 5.64 µM | Potency [15] 2.24 µM | Potency [12] 71 µM

O=C1Cc2ccccc2C1
inactive: Potency [3] | Potency [4] | Potency [8]
active: Potency [7] 68.6 µM

CS(=O)(=O)c1ccc([C@@H](CC2CCCC2)C(=O)Nc2cnccn2)cc1Cl
inactive: Potency [6] | Potency [8]
active: Potency [7] 61.1 µM | Potency [9] 61.1 µM

O=C(O)c1ccccn1
inactive: max activation [13] -2.98%

CCCCCCCCCCCCCCCC[n+]1ccccc1
inactive: max activation [13] -15.5%

COc1cc([C@@H]2c3cc4c(cc3[C@@H](O[C@@H]3O[C@@H]5CO[C@@H](C)O[C@H]5[C@H](O)[C@H]3O)[C@H]3COC(=O)[C@H]23)OCO4)cc(OC)c1O
active: Potency [6] 53.9 µM
inactive: Potency [1] | Potency [18] | Potency [8] | Potency [9] | Potency [16]

O=C1OC2(c3ccccc31)c1ccc(O)c(Br)c1Oc1c2ccc(O)c1Br
inactive: Potency [1] | Potency [5] | Potency [6] | Potency [8] | Potency [10] | Potency [11] | Potency [12]
active: Potency [3] 1.2 µM | Potency [4] 3.89 µM | Potency [7] 27.3 µM | Potency [9] 27.3 µM | Potency [14] 89.4 µM

CC/C=C\C/C=C\C/C=C\CCCCCCCC(=O)OC
inactive: Potency [1] | outcome [2] | Potency [3] | Potency [4] | Potency [16]
active: Potency [7] 61.1 µM | Potency [14] 56.4 µM | Potency [15] 28.3 µM | Potency [12] 63.3 µM

O.O.O.O.O.O.O.O=S(=O)([O-])[O-].[Co+2]
inactive: max activation [13] -2.66%
